Compound activity: PubChem, National Center for Advancing Translational Sciences (NCATS)
Shown are actives, neighbours in structure and some others; about 2.4% of the full set was active somewhere.
PTHR1 agonist: activates the human parathyroid hormone receptor PTHR1 | Q03431 | HEK293 GP2 PTHR1 cells, GloSensor cAMP luminescence, 1 h | Potency, µM (series often up to 115 µM), hits mostly activators | actives 0.075% (n = 410,000); also: nearly all actives have a fitted effect of over 55% in size
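HEK-293-derived GP2 cells expressing PTHR1 and a GloSensor cAMP reporter, 3,000/well, plated overnight, given luciferin plus IBMX (each 0.5 mM as added) for 1 h at 37 °C, then compound for 1 h at 37 °C. Luminescence was read after 15 min at room temperature.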
GLP1R inv ag: GLP-1 receptor (human) inverse agonism; AID 624417; P43220; HEK293 GLP-1R CRE-luciferase, luminescence, 24 h; GLP-1R form is constitutively active; Potency, µM (doses to about 38.3 µM), most hits filed as inhibitors; actives 1.6% (n = 410,000); also: nearly all actives have a fitted effect of over 55% in size
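Stable HEK293 clone (constitutively active GLP-1R + cAMP-response luciferase); 200 cells/uL plated, 12 h pre-culture, compound 24 hr, 37 deg C/5% CO2; detection reagent 12 min RT; luminescence.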
GLP1R ag: agonists of human GLP-1 receptor | P43220 | HEK293 GLP-1R CRE-luciferase, luminescence, 4-6 h; cells express a hypersensitive GLP-1R form | Potency, µM (highest dose often 45.6 µM), usual class: activators | actives 0.007% (n = 380,000) | AID 624172
HEK293 tox: cytotoxicity counter-screen for GLP-1 receptor inverse agonists | AID 624418 | actives 0.13% (n = 410,000) | HEK293 cAMP-luciferase reporter cells, luminescence, 24 h | Potency, µM (highest dose often 38.3 µM), most hits filed as inhibitors;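 also: loss of luciferase light is scored as toxicity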
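Step one: seed cells (200 cells/uL, DMEM with 10% Nu serum, 1% pen-strep). Step two: 12-hour incubation at 37 deg C. Step three: pin 23 nL compound, incubate 24 hr. Step four: add luciferase reagent, read luminescence 12 min later.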
TRHR enhancer: TRH receptor (human) allosteric enhancement. P34981. TRHR cells, fluo-8 calcium fluorescence, EC20 TRH enhancement. enhancement, % at 2 µM. actives 0.66% (n = 360,000). AID 493056; in the data active = enhancement above about 30%
Target sequence (P34981 whole entry, looked up): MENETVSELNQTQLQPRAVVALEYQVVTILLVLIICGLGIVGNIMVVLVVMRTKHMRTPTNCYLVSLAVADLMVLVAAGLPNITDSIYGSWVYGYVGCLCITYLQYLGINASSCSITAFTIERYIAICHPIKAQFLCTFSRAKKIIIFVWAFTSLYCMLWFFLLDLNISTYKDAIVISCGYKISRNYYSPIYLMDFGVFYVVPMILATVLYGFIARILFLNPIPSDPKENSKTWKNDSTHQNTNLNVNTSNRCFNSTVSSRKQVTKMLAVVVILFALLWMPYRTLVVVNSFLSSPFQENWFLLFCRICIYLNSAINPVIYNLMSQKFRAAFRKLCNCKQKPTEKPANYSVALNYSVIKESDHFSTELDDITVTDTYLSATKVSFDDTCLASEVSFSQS
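Enhancer read-out: after compound pinning and an initial kinetic agonist-mode read, an EC20 of TRH (10 nM final) was injected and fluo-8 calcium signal (Ex 480/Em 530) followed at 1 s/cycle for 100 cycles in TRHR-expressing cells.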
TRHR agonist: TRH receptor (human) agonism; TRHR cells, calcium flux fluo-8, FDSS agonist mode; activation, % at 2 µM; actives 0.18% (n = 360,000); in the data active = activation above about 30%
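Fluo-8-loaded TRHR cells; 10 s baseline, compound added, kinetic Ca2+ fluorescence read 1/s, agonist mode.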
Hits are given with their value; i = inactive; ? = inconclusive; nt = no result shown. Unless noted, calls follow the shape of the dose curve; as a rule, active = well fitted curve in the direction sought with a large enough effect; inconclusive = small, poorly fitted or top-dose-only effect, or another doubt; inactive = no such curve, though single readings can be large; an effect the other way counts as inactive or inconclusive.

SMILES	PTHR1 agonist	GLP1R inv ag	GLP1R ag	HEK293 tox	TRHR enhancer	TRHR agonist
COc1ccc(NC(=O)CN2C(=O)C(c3ccccc3)=NC23CCCCCC3)cc1	i	?	i	i	i	i
CC(NC(=O)CSc1nnc(-c2cc3cc(Cl)ccc3o2)n1C)c1ccccc1 (configuration not stated)	i	?	i	i	32	i
O=C(COc1ccc(Br)cc1CO)N1CCCc2ccccc21	i	?	i	i	i	i
O=C(c1cc(Cl)nc2ccccc12)N1CCN(S(=O)(=O)c2cccc(C(F)(F)F)c2)CC1	i	11µM	i	i	i	i
COC(=O)C(=Cc1ccccc1[N+](=O)[O-])C(=O)OC	i	10µM	i	?	i	i
Nc1ccc(-c2c3ccc(=O)cc-3oc3cc(O)ccc23)cc1C(=O)O	i	i	i	i	i	152
O=C(/C=C/c1ccccc1[N+](=O)[O-])Oc1ccccc1	nt	nt	nt	nt	i	i
Cc1nn(C(C)(C)C)c(OC(=O)c2ccc3c(c2)OCO3)c1Sc1ccccc1	i	4.47µM	i	i	i	i
O=C(OC1CCc2ccccc2C1=O)c1ccccc1O (configuration not stated)	i	?	i	i	i	i
COc1ccc(Nc2c(-c3ccc(C)cc3)nc3cnccn23)cc1	i	i	i	i	i	i
COC(=O)c1cc(NC(=O)Nc2ccccc2)ccc1Cl	i	10µM	i	i	i	i
CCCNC(=O)Cn1c(=O)/c(=C/c2ccc(-c3cccc([N+](=O)[O-])c3)o2)s/c1=C\C(=O)C(C)(C)C	i	i	i	i	nt	nt
COc1ccc(-c2c(C)nc3c(-c4ccccn4)cnn3c2N)cc1	i	?	i	10µM	i	i
Cc1ccc(OC(C)C(=O)Nc2ccc(C)c(S(=O)(=O)Nc3ccc(C)cc3C)c2)cc1 (configuration not stated)	i	4µM	i	i	i	i
CCOC(=O)CN1C(=N)N(c2nc(NC(C)C)nc(NC(C)C)n2)CC1=O	i	i	i	i	i	i
CCN1C(=O)c2ccccc2Sc2ccc(NC(=O)Nc3ccc(C(C)=O)cc3)cc21	i	?	nt	i	i	i
COc1cccc(-c2cnc(C(O)c3cccc(CN4CCCCC4)c3)[nH]2)c1 (configuration not stated)	i	i	i	i	nt	nt
CC(=O)c1ccc(N2CCN(C(=O)c3cc4cc5cc(C)ccc5nc4s3)CC2)cc1	i	i	nt	i	49	i
CCc1nc(NC(C)(C)C)c2cnn(-c3ccccc3)c2n1	i	2µM	i	i	i	i
CSc1cccc(CN2CCCC(CO)(Cc3cccc(Cl)c3)C2)c1 (configuration not stated)	i	?	i	i	i	i
CCOC(=O)c1sc2ccccc2c1S(=O)(=O)N1CCN(c2ccccc2)CC1	i	?	i	i	i	i
COc1ccccc1C(=O)OCC(=O)Nc1cc(S(=O)(=O)N2CCOCC2)ccc1N1CCCC1	i	i	i	i	i	i
O=C(CCCSc1nnnn1-c1cccc2ccccc12)c1ccc(F)cc1	i	10µM	i	i	i	i
COc1ccc(CN2CCN(Cc3nc4ccccc4s3)CC2CCO)c(C)c1C (configuration not stated)	i	7.94µM	i	?	i	i
Cc1ccc(CNC(=O)c2nc(SCc3ccc(F)cc3)ncc2Cl)cc1	i	i	nt	i	42	i
Cc1ccccc1NC(=O)Nc1cc(-c2ccccc2)nn1C	i	i	i	i	i	i
CCc1ccc(OCC(=O)N(Cc2ccc(C)cc2)Cc2ccco2)cc1	i	?	nt	i	i	i
CC(C)OC(=O)CC1C(=O)NCCN1C(=S)NC(=O)c1ccccc1 (configuration not stated)	i	i	i	i	i	i
CCC(C(=O)Nc1ccccc1-c1ccccc1)c1ccccc1 (configuration not stated)	i	7.9µM	i	i	i	i
